Results reported in PubChem BioAssay (NCI).
This is part of a sample that, as a whole, favours compounds with a hit. Of some 79,000 tested, about 15% had one in any assay. Active and inactive are the calls of the source. No stated cut-off is given here; in the data, active means growth inhibition above about 70%; inactive means the rest.

Legend:
[1] = NCI Yeast Anticancer Drug Screen. Data for the wt1 strain (AID 149);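 further: 0% = growth of vehicle-treated wt1 cultures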; conditions: S. cerevisiae wt1 strain (SPY 50644) growth inhibition, hits give high values
Method in brief: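 Readout: yeast growth inhibition, normalised to vehicle controls, in the wt1 strain exposed to test compounds.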

[2] = NCI Yeast Anticancer Drug Screen. Data for the rad50EPP+ strain (AID 151);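 further: 0% = growth of vehicle-treated control cultures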; conditions: S. cerevisiae rad50 mutant strain, hits give high values
Method in brief: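 Exposing the rad50EPP+ strain to each compound, growth was compared with vehicle-only cultures to give inhibition.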

[3] = NCI Yeast Anticancer Drug Screen. Data for the mgt1 strain (AID 153); conditions: S. cerevisiae mgt1 mutant growth inhibition, hits give high values
Method in brief: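 Genetically defined yeast (mgt1) treated with compound; inhibition of growth expressed against vehicle-treated controls.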

[4] = NCI Yeast Anticancer Drug Screen. Data for the rad50 strain (AID 155);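 further: 0% = growth of vehicle-only cultures of the same strain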; conditions: S. cerevisiae rad50 strain growth inhibition, hits give high values
Method in brief: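 Compounds were tested on a yeast strain with an engineered DNA damage repair alteration; the reported value is growth inhibition normalised to vehicle treatment.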

[5] = NCI Yeast Anticancer Drug Screen. Data for the mec2-1 strain (AID 157); conditions: S. cerevisiae mec2-1 strain, hits give high values
Method in brief: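 Readout is yeast growth inhibition, normalised to vehicle-treated controls, in the mec2-1 strain exposed to compound.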

[6] = NCI Yeast Anticancer Drug Screen. Data for the rad14 strain (AID 159);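 further: 0% = growth of vehicle-treated control cultures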; conditions: S. cerevisiae rad14 strain growth inhibition, hits give high values
Method in brief: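 Compound-treated yeast with a defined DNA-repair lesion; growth inhibition normalised to vehicle-treated cultures.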

[7] = NCI Yeast Anticancer Drug Screen. Data for the sgs1 mgt1 strain (AID 161);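 further: 0% = growth of cultures given vehicle only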; conditions: S. cerevisiae sgs1 mgt1 strain, hits give high values
Method in brief: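 Compounds are added to genetically altered yeast, and growth is compared with cultures given vehicle alone to give percent inhibition.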

[8] = NCI Yeast Anticancer Drug Screen. Data for the CLN2oe strain (AID 163);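 further: 0% = growth of vehicle-only control cultures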; conditions: S. cerevisiae CLN2oe strain, hits give high values
Method in brief: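 Values reflect how much compound exposure reduced yeast growth, referenced to vehicle-exposed cells. Assay organism is a strain with a defined genetic change affecting cell-cycle control.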

[9] = NCI Yeast Anticancer Drug Screen. Data for the cln2 rad14 strain (AID 165);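 further: 0% = growth equal to vehicle treated cultures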; conditions: S. cerevisiae cln2 rad14 strain, hits give high values
Method in brief: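 Relative to vehicle controls, growth inhibition of compound-treated cln2 rad14 yeast was recorded.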

[10] = NCI Yeast Anticancer Drug Screen. Data for the bub3 strain (AID 167); conditions: S. cerevisiae bub3 mutant strain, hits give high values
Method in brief: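 Growth of a checkpoint-deficient yeast mutant is measured after compound exposure. Values represent inhibition relative to vehicle.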

[11] = NCI Yeast Anticancer Drug Screen. Data for the wt2 strain (AID 169);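 further: 0% = growth of vehicle-treated yeast cultures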; conditions: S. cerevisiae wt2 strain growth inhibition, hits give high values
Method in brief: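 Values express reduction in yeast growth under compound treatment, referenced to vehicle-treated cells.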

[12] = NCI Yeast Anticancer Drug Screen. Data for the mlh1 strain (AID 171);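 further: 0% = growth of vehicle-treated control cultures of the same strain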; conditions: S. cerevisiae mlh1 strain growth inhibition, hits give high values
Method in brief: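 Steps: expose the defined-mutant yeast strain to compound; expose a parallel culture to vehicle; measure growth; express compound effect as inhibition relative to the vehicle culture.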

[13] = NCI Yeast Anticancer Drug Screen. Data for the sgs1 strain (AID 173);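 further: 0% = growth of vehicle-only control cultures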; conditions: S. cerevisiae sgs1 mutant, hits give high values
Method in brief: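 Treat defined-mutant yeast with compound; measure growth; calculate inhibition relative to vehicle-treated cells.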

[14] = NCI Yeast Anticancer Drug Screen. Data for the mlh1 rad18 strain (AID 175); conditions: S. cerevisiae mlh1 rad18 strain growth inhibition, hits give high values
Method in brief: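 Test agents were incubated with a yeast strain of defined genotype (DNA damage repair defect). Inhibition of growth was derived by comparison with vehicle-exposed cultures.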

[15] = NCI Yeast Anticancer Drug Screen. Data for the rad18 strain (AID 177); conditions: S. cerevisiae rad18 mutant growth inhibition, hits give high values
Method in brief: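 A genetically defined yeast mutant impaired in DNA damage repair was treated with test compounds, then its growth was measured against cultures receiving vehicle alone.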

[16] = at 5.0 µM (retest, dose inferred, filed as 0.5)
[17] = at 50.0 µM (retest, dose inferred, filed as 5.0)

Measured: growth inhibition

Cc1nc2ccccc2c(=O)n1NC(=O)c1ccc(CS)cc1
active: [1]; at 100.0 µM 96% | [2]; at 100.0 µM 85% | [3]; at 100.0 µM 86% | [4]; at 100.0 µM 97% | [5]; at 50.0 µM 76.2% | [5]; at 100.0 µM 97% | [6]; at 100.0 µM 95% | [8]; at 100.0 µM 95% | [10]; at 100.0 µM 96% | [11]; at 100.0 µM 92% | [12]; at 100.0 µM 95% | [13]; at 100.0 µM 95% | [14]; [17] 71% | [15]; at 100.0 µM 96%
inactive: [1]; at 1.2 µM 8% | [1]; at 3.7 µM 1% | [1]; at 11.0 µM 4% | [1]; at 33.0 µM 17% | [2]; at 1.2 µM -9% | [2]; at 3.7 µM 4% | [2]; at 11.0 µM -3% | [2]; at 33.0 µM 23% | [3]; at 1.2 µM -11% | [3]; at 3.7 µM -12% | [3]; at 11.0 µM -17% | [3]; at 33.0 µM 6% | [4]; at 1.2 µM 7% | [4]; at 3.7 µM 3% | [4]; [16] -24% | [4]; at 11.0 µM 4% | [4]; at 33.0 µM 23% | [4]; [17] 9% | [4]; at 50.0 µM 66.2% | [5]; at 1.2 µM -16% | [5]; at 3.7 µM -4% | [5]; [16] -27% | [5]; at 11.0 µM -13% | [5]; at 33.0 µM 23% | [5]; [17] 1% | [6]; at 1.2 µM -21% | [6]; at 3.7 µM -23% | [6]; at 11.0 µM -25% | [6]; at 33.0 µM 26% | [7]; [16] -14% | [7]; [17] 3% | [7]; at 50.0 µM 65.5% | [8]; at 1.2 µM 2% | [8]; at 3.7 µM -17% | [8]; at 11.0 µM -6% | [8]; at 33.0 µM 22% | [9]; [16] -29% | [9]; [17] 6% | [9]; at 50.0 µM 31.9% | [10]; at 1.2 µM 16% | [10]; at 3.7 µM -6% | [10]; [16] -13% | [10]; at 11.0 µM 16% | [10]; at 33.0 µM 45% | [10]; [17] 41% | [10]; at 50.0 µM -8.65% | [11]; at 1.2 µM 4% | [11]; at 3.7 µM 7% | [11]; at 11.0 µM 9% | [11]; at 33.0 µM 16% | [12]; at 1.2 µM 0% | [12]; at 3.7 µM 12% | [12]; at 11.0 µM 16% | [12]; at 33.0 µM 36% | [13]; at 1.2 µM 15% | [13]; at 3.7 µM 11% | [13]; at 11.0 µM 20% | [13]; at 33.0 µM 61% | [14]; [16] -51% | [14]; at 50.0 µM 65% | [15]; at 1.2 µM 9% | [15]; at 3.7 µM 12% | [15]; at 11.0 µM 2% | [15]; at 33.0 µM 40%

O=C(O)NCC1CCCCC1 (tested in a mixture with another compound)
active: [4]; at 100.0 µM 83% | [13]; at 100.0 µM 75%
inactive: [1]; at 1.2 µM -1% | [1]; at 3.7 µM -4% | [1]; at 11.0 µM -4% | [1]; at 33.0 µM -5% | [1]; at 100.0 µM -4% | [2]; at 1.2 µM 0% | [2]; at 3.7 µM -4% | [2]; at 11.0 µM -3% | [2]; at 33.0 µM 7% | [2]; at 100.0 µM 4% | [3]; at 1.2 µM -2% | [3]; at 3.7 µM -4% | [3]; at 11.0 µM -4% | [3]; at 33.0 µM -4% | [3]; at 100.0 µM 16% | [4]; at 1.2 µM 2% | [4]; at 3.7 µM -3% | [4]; [16] 1% | [4]; at 11.0 µM -6% | [4]; at 33.0 µM 7% | [4]; [17] 38% | [4]; at 50.0 µM -12.8% | [5]; at 1.2 µM -3% | [5]; at 3.7 µM -1% | [5]; [16] -15% | [5]; at 11.0 µM -4% | [5]; at 33.0 µM -5% | [5]; [17] 19% | [5]; at 50.0 µM 8.35% | [5]; at 100.0 µM 22% | [6]; at 1.2 µM 0% | [6]; at 3.7 µM -6% | [6]; at 11.0 µM -5% | [6]; at 33.0 µM -1% | [6]; at 100.0 µM 61% | [7]; [16] -2% | [7]; [17] 39% | [7]; at 50.0 µM -35.7% | [8]; at 1.2 µM 1% | [8]; at 3.7 µM -7% | [8]; at 11.0 µM -6% | [8]; at 33.0 µM -5% | [8]; at 100.0 µM 26% | [9]; [16] -4% | [9]; [17] 11% | [9]; at 50.0 µM 33% | [10]; at 1.2 µM -4% | [10]; at 3.7 µM -4% | [10]; [16] -5% | [10]; at 11.0 µM -7% | [10]; at 33.0 µM -2% | [10]; [17] 10% | [10]; at 50.0 µM 0.5% | [10]; at 100.0 µM 58% | [11]; at 1.2 µM -2% | [11]; at 3.7 µM 2% | [11]; at 11.0 µM -5% | [11]; at 33.0 µM -4% | [11]; at 100.0 µM 37% | [12]; at 1.2 µM -2% | [12]; at 3.7 µM -6% | [12]; at 11.0 µM -7% | [12]; at 33.0 µM -3% | [12]; at 100.0 µM 32% | [13]; at 1.2 µM -4% | [13]; at 3.7 µM 6% | [13]; at 11.0 µM -23% | [13]; at 33.0 µM -5% | [14]; [16] 0% | [14]; [17] 34% | [14]; at 50.0 µM 6.1% | [15]; at 1.2 µM 0% | [15]; at 3.7 µM -1% | [15]; at 11.0 µM -5% | [15]; at 33.0 µM 2% | [15]; at 100.0 µM 45%
